Reference: PubChem BioAssay (NCI)
Compounds without any hit were thinned out: in the full panel of roughly 79,000, 15% have a hit. Unmarked numbers belong to inactive results. The source made the active and inactive calls. No stated cut-off is given here; in the data, active means growth inhibition above about 70%; inactive means the rest.

Assays:
[1] = NCI Yeast Anticancer Drug Screen. Data for the rad50 strain (AID 155);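 further: 0% = growth of vehicle-only cultures of the same strain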; details: S. cerevisiae rad50 strain growth inhibition; at 50.0 µM; active compounds read high
Outline: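 Vehicle-treated cultures provide the reference for the growth inhibition reported for compound-exposed, repair-deficient yeast.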

[2] = NCI Yeast Anticancer Drug Screen. Data for the mec2-1 strain (AID 157); details: S. cerevisiae mec2-1 strain, at 50.0 µM, active compounds read high
Outline: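 Vehicle-treated cultures served as reference for growth inhibition of compound-exposed mec2-1 yeast.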

[3] = NCI Yeast Anticancer Drug Screen. Data for the sgs1 mgt1 strain (AID 161);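 further: 0% = growth of cultures given vehicle only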; details: S. cerevisiae sgs1 mgt1 strain, at 50.0 µM, active compounds read high
Outline: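 Inhibition of yeast growth, normalised to vehicle-treated controls, is reported for a strain bearing genetic alterations in DNA damage repair.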

[4] = NCI Yeast Anticancer Drug Screen. Data for the cln2 rad14 strain (AID 165);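 further: 0% = growth equal to vehicle treated cultures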; details: S. cerevisiae cln2 rad14 strain, at 50.0 µM, active compounds read high
Outline: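 Each compound was tested on cln2 rad14 yeast. Inhibition of growth was calculated against vehicle-exposed controls.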

[5] = NCI Yeast Anticancer Drug Screen. Data for the bub3 strain (AID 167); details: S. cerevisiae bub3 mutant strain, at 50.0 µM, active compounds read high
Outline: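 Mutant yeast screening strain plus compound; vehicle-treated cultures serve as the 0% inhibition reference.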

[6] = NCI Yeast Anticancer Drug Screen. Data for the mlh1 rad18 strain (AID 175); details: S. cerevisiae mlh1 rad18 strain growth inhibition; at 50.0 µM; active compounds read high
Outline: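 Vehicle-treated cultures served as the reference for growth inhibition in a yeast strain carrying DNA damage repair alterations exposed to each compound.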

| SMILES | growth inhibition [1] | growth inhibition [2] | growth inhibition [3] | growth inhibition [4] | growth inhibition [5] | growth inhibition [6] |
| --- | --- | --- | --- | --- | --- | --- |
| COC(=O)NN1C(C)=C(C(=O)OC)C2(C#N)C(C(=O)OC)=C(C)N(NC(=O)OC)C12N (configuration not stated) | -14.4% | -26.6% | -56% | 9.85% | 10.2% | -18.4% |
| CC(=O)CC(=O)N1C(C)CCCC1C (configuration not stated) | -12.3% | -36.7% | -7.55% | -0.4% | -18.1% | -18.7% |
| NC(=O)C1CCCNC1 (configuration not stated) | -6.6% | -6.65% | -10.4% | -13.6% | 15.6% | 6.85% |
| O=C1c2ccc(=O)[nH]c2C(=O)C2CC3=C(CCCC3)CC12 (configuration not stated) | 20.4% | 24.6% | 59.5% | -71.1% | 42.5% | 44.5% |
| Cc1ncc(CO)c(/C=N\NC(N)=S)c1O | 9.85% | 4.7% | 8.3% | -48.5% | -39.1% | -7.25% |
| CCC(C)OC(=O)C1C(=O)CC(c2ccccc2)C1c1ccccc1 (configuration not stated) | -2.2% | -8.4% | -4.8% | -1.45% | 3.4% | -6.35% |
| CCCCNc1nnc(N)s1 | 4.65% | -24.2% | -10.3% | -34.5% | -2.2% | -27.9% |
| O=C(O)CC1SC2(C(=O)N(Cc3ccccc3)c3ccccc32)N(c2ccccc2)C1=O (configuration not stated) | 45.4% | 29.8% | 32.5% | -8.55% | 8.55% | 53% |
| NC(CSS(=O)(=O)CC(N)C(=O)O)C(=O)O (configuration not stated) | -5.85% | 3.45% | 6.15% | -20.7% | 6.4% | -7.05% |
| CC1=C2C(=CC(C)(CO)C2O)C(O)C(C)(O)C12CC2 (configuration not stated) | 21.1% | -5.15% | -17.1% | 1.95% | -13.9% | -29.8% |
| C=CCOC(=O)Nc1ccc(C)c(NC(=O)OCC=C)c1 | -28.3% | -45% | -9.1% | -25.5% | -12.6% | -33.1% |
| O=C(Nc1nc2ccc([N+](=O)[O-])cc2s1)C(=O)C(C(=O)c1ccccc1F)C1OC(=O)c2ccccc21 (configuration not stated) | 29.8% | 39.6% | 59.5% | 25.6% | 38.5% | 27.8% |
| O=C(O)CC(NC(=O)C(CC(=O)OCc1ccccc1)NC(=O)OCc1ccccc1)C(=O)OCc1ccccc1 (configuration not stated) | 44.5% | 20.6% | 27.4% | 24.4% | -5.8% | 36.6% |
| CC(=O)c1cc2c(cc1C)C(C)CCC2(C)C (configuration not stated) | -7% | -29.4% | -9.6% | -6.1% | 1.9% | -22.5% |
| CC1=CC2CC(C)C1(C)CCc1ccoc12 (configuration not stated) | 2.8% | -11.7% | -2.8% | 6.75% | 9.85% | 4.7% |
| CC1=C/C(=N/NS(=O)(=O)c2ccc(C)cc2)CC(C)(C)C1 | 27.6% | -3.25% | 11.8% | -22.3% | 4.1% | 13.2% |
| CCCCOC(=O)C1CC2CC1C1OC21 (configuration not stated) | -67.6% | -63.3% | -23.7% | -0.3% | -51.9% | -33.5% |
| Clc1cnc(Oc2ccccc2)c2ccccc12 | 2.3% | -22.2% | -10.2% | -37.4% | -1.5% | -9.35% |
| O=C(O)/C=C1/CCC(=O)O1 | -5.25% | -0.2% | 0.05% | 10.8% | 20.1% | -0.65% |
| O=C(NNC(=O)c1ccc([N+](=O)[O-])cc1)c1ccccc1 | -5.85% | 13.1% | 15.9% | -30.1% | -13.4% | -16.1% |
| Cc1ccc(C(=O)N/N=C/c2ccccc2Cl)cc1 | -3.15% | 49.1% | 33.8% | -20.4% | 34.9% | 26.6% |

| SMILES | growth inhibition [1] | growth inhibition [2] | growth inhibition [3] | growth inhibition [4] | growth inhibition [5] | growth inhibition [6] |
| --- | --- | --- | --- | --- | --- | --- |
| CNCCSSCCN | -10.2% | -0.95% | -6.3% | -18.8% | 2.6% | 0.95% |
| Cc1cccc(Cl)c1NC(=O)c1ccc(C(=O)Nc2c(C)cccc2Cl)cc1 | -3% | -17.1% | 5.25% | 4.05% | 2.6% | -12.1% |
| CCOC(=O)CCC1(C(=O)OCC)CCCCC1=O (configuration not stated) | -16.9% | -20.4% | -48.5% | -16.9% | -25.4% | -23.1% |
| COc1cc(OC)c2cc(C(=O)c3cccc4ccccc34)c(=O)oc2c1 | 1.35% | -22.8% | 9.65% | 16.9% | 19.4% | 13.4% |
| COc1cc(OC)c(NC(=O)NC(C)(C)C)cc1Cl | -3.35% | 9.4% | 17.1% | -2.5% | 18.6% | 23.4% |
| COC(=O)c1ccccc1NC(=O)Nc1cc(Cl)ccc1OC | 85.5% (active) | 91.2% (active) | 90.4% (active) | 80.8% (active) | 88.2% (active) | 88.9% (active) |
| CCCC(C)CCCC(=O)c1ccc2cc(OC)ccc2c1 (configuration not stated) | -34.2% | -16.8% | -14.5% | -33.3% | -2% | -29.9% |
| C/C(=N/Nc1ccc([N+](=O)[O-])cc1[N+](=O)[O-])C1CC2CCC1C2 (configuration not stated) | -17.4% | 2.05% | 2.1% | -4.3% | 3% | -16.6% |
| CC(=O)N(CN1C(=O)CCC1C(=O)O)c1cccc(O)c1 (configuration not stated) | 8.45% | 9% | -10.2% | -5.7% | -12.7% | -66.7% |
| CCOC(=O)c1cc2c(C(=O)c3ccc([N+](=O)[O-])cc3)c(C(C)=O)ccc2[nH]1 | 3.15% | -0.45% | -1.2% | -3.55% | 19% | -45.6% |
| O=C(CCSc1ncnc2nc[nH]c12)c1ccccc1 | -24.8% | 20.4% | -3.05% | -36.2% | 4.3% | 12.1% |
| C/C=C\C=C\C(=O)O | -30.4% | -17% | -38.3% | 4.3% | -19.8% | -31.9% |
| CC(C)NC(=O)Oc1ccccc1C(=O)OCc1ccccc1 | -0.45% | 14.1% | 28.9% | -15.1% | 13.4% | 21.2% |
| CCOC(=O)CCC(NC(=O)c1ccc(Nc2nc3cc(C(F)(F)F)ccc3nc2-c2ccccc2)cc1)C(=O)OCC (configuration not stated) | 12.9% | 2.7% | 12.1% | 3.9% | -5.35% | -37.1% |
| O=C(C1OC1c1cccc([N+](=O)[O-])c1)C12CC3CC(CC(C3)C1)C2 (configuration not stated) | 12.5% | 32% | 37.2% | 17.1% | 53% | 54.5% |
| O=C1CC[C@H]2[C@@H]3N1c1ccccc1[C@@]31CCN3C/C(=C/CBr)[C@@H]2C[C@H]31 | 21.4% | -3.05% | 6.25% | 19.4% | -1.8% | 11.1% |
| C=CCOC(=O)Nc1ccc(S(=O)(=O)N(CCC)CCC)cc1 | -13.3% | -33% | 32% | -23.4% | -14.7% | -17.2% |
| C[C@H](CCC(=O)NCCS(=O)(=O)O)[C@H]1CC[C@H]2[C@@H]3CC[C@@H]4C[C@H](O)CC[C@]4(C)[C@H]3CC[C@]12C | 2.9% | -21.1% | 5.65% | -9.3% | -5.55% | 14.8% |
| c1ccc(C[n+]2ccc3c(c2)CCCC3)cc1 | -1% | -13.2% | 27.8% | 17.3% | 19.1% | 6.4% |
| N#Cc1ccc(OCCCCOc2ccc([N+](=O)[O-])cc2Cl)cc1 | 5.75% | -10.7% | -19.4% | -3.8% | 4.65% | 20% |
| C=CSC(=S)Sc1ccccc1 | 25.6% | 28.4% | -1.15% | 3.45% | 19% | 12.9% |
